Test results as given in the supplement of paper PMC11172423.
Unmarked numbers belong to inactive results.

system: Madurella mycetomatis MM55; assay: growth relative to untreated control; higher = less inhibition, active = 20 or less; conditions: 25 µM
Experimental: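 Hyphal fragments of M. mycetomatis MM55 or F. senegalensis CBS197.79 in RPMI 1640/MOPS were exposed to each MMV COVID Box or Global Health Priority Box compound at 100 or 25 µM for 7 days at 37 °C. Viability was read with MTS (490 nm, M. mycetomatis) or resazurin (600 nm, F. senegalensis), background-corrected with a medium-only control and expressed as % growth relative to the untreated growth control. Inhibition of more than 80% was taken as growth inhibition.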

SMILES	growth
CC(C)=CC1C(C(=O)OC(C#N)c2cccc(Oc3ccccc3)c2)C1(C)C (stereo not given)	83.3%
CC(COc1ccc(Oc2ccccc2)cc1)Oc1ccccn1 (stereo not given)	50.7%
CCC(CC)c1cccc(OC(=O)NC)c1.CCCC(C)c1cccc(OC(=O)NC)c1	96.3%
CC(c1ccc(C(F)(F)F)nc1)S(C)(=O)=NC#N (stereo not given)	71.6%
CN(C)CCn1c(Nc2cc(Cl)cc(C(F)(F)F)c2)nc2cnc(NC3CCCC3)cc21	39.6%
CC(F)c1ncnc(NCCc2ccc(OC(F)(F)F)cc2)c1Cl (stereo not given)	11% (active)
O=C1C=C(N(Cc2ccc(Cl)nc2)CC(F)F)CO1	92.5%
NCCc1cn(S(=O)(=O)c2c(Cl)nc3sccn23)c2ccccc12	79.9%
CN1CCN(C(=O)O[C@H]2c3nccnc3C(=O)N2c2ccc(Cl)cn2)CC1	72.7%
CC[C@H](C)[C@H]1O[C@]2(C=C[C@@H]1C)C[C@@H]1C[C@@H](C/C=C(\C)[C@@H](O[C@H]3C[C@H](OC)[C@@H](O[C@H]4C[C@H](OC)[C@@H](O)[C@H](C)O4)[C@H](C)O3)[C@@H](C)/C=C/C=C3\CO[C@@H]4[C@H](O)C(C)=C[C@@H](C(=O)O1)[C@]34O)O2.CO[C@H]1C[C@H](O[C@H]2[C@H](C)O[C@@H](O[C@@H]3/C(C)=C/C[C@@H]4C[C@@H](C[C@]5(C=C[C@H](C)[C@@H](C(C)C)O5)O4)OC(=O)[C@@H]4C=C(C)[C@@H](O)[C@H]5OC/C(=C\C=C\[C@@H]3C)[C@]54O)C[C@@H]2OC)O[C@@H](C)[C@@H]1O	75.2%
CCOc1ccc(C(C)(C)COCc2cccc(Oc3ccccc3)c2)cc1	97%
COC(=O)N(C(=O)N1CO[C@@]2(C(=O)OC)Cc3cc(Cl)ccc3C2=N1)c1ccc(OC(F)(F)F)cc1	46.3%
CNC(=O)Oc1cccc2ccccc12	95.8%
CC1(Nc2ncc3nc(Nc4cc(Cl)cc(C(F)(F)F)c4)n(C4CCNC4)c3n2)CC1 (stereo not given)	6.99% (active)
C[C@@H]1C[C@@H]([C@H](O)CC2CC(=O)NC(=O)C2)C(=O)[C@@H](C)C1	31.4%
CN(c1cc(NC(=O)c2ccc(F)cc2)ccn1)C1CCN(Cc2cccc(F)c2)CC1	5.69% (active)
CN(C)CCn1c(Nc2cc(Cl)cc(C(F)(F)F)c2)nc2cnc(NC3CCC3)cc21	80.9%
O=[N+]([O-])/N=C1\NCCN1Cc1ccc(Cl)nc1	92.8%
C/C=C(\C)C(=O)O[C@H]1C[C@@H](OC(C)=O)[C@@]2(C(=O)OC)CO[C@H]3[C@@H](O)[C@@](C)([C@]45O[C@@]4(C)[C@H]4C[C@@H]5O[C@@H]5OC=C[C@@]54O)[C@H]4[C@]1(CO[C@]4(O)C(=O)OC)[C@@H]32	130%
CCN(CC)c1nc(C)cc(OP(=S)(OC)OC)n1	110%

same assay, conditions: 100 µM

SMILES	growth
CC(C)=CC1C(C(=O)OC(C#N)c2cccc(Oc3ccccc3)c2)C1(C)C (stereo not given)	145%
CC(COc1ccc(Oc2ccccc2)cc1)Oc1ccccn1 (stereo not given)	46.3%
CCC(CC)c1cccc(OC(=O)NC)c1.CCCC(C)c1cccc(OC(=O)NC)c1	147%
CC(c1ccc(C(F)(F)F)nc1)S(C)(=O)=NC#N (stereo not given)	173%
CN(C)CCn1c(Nc2cc(Cl)cc(C(F)(F)F)c2)nc2cnc(NC3CCCC3)cc21	124%
CC(F)c1ncnc(NCCc2ccc(OC(F)(F)F)cc2)c1Cl (stereo not given)	10.1% (active)
O=C1C=C(N(Cc2ccc(Cl)nc2)CC(F)F)CO1	114%
NCCc1cn(S(=O)(=O)c2c(Cl)nc3sccn23)c2ccccc12	2.9% (active)
CN1CCN(C(=O)O[C@H]2c3nccnc3C(=O)N2c2ccc(Cl)cn2)CC1	88.8%
CC[C@H](C)[C@H]1O[C@]2(C=C[C@@H]1C)C[C@@H]1C[C@@H](C/C=C(\C)[C@@H](O[C@H]3C[C@H](OC)[C@@H](O[C@H]4C[C@H](OC)[C@@H](O)[C@H](C)O4)[C@H](C)O3)[C@@H](C)/C=C/C=C3\CO[C@@H]4[C@H](O)C(C)=C[C@@H](C(=O)O1)[C@]34O)O2.CO[C@H]1C[C@H](O[C@H]2[C@H](C)O[C@@H](O[C@@H]3/C(C)=C/C[C@@H]4C[C@@H](C[C@]5(C=C[C@H](C)[C@@H](C(C)C)O5)O4)OC(=O)[C@@H]4C=C(C)[C@@H](O)[C@H]5OC/C(=C\C=C\[C@@H]3C)[C@]54O)C[C@@H]2OC)O[C@@H](C)[C@@H]1O	55.6%
CCOc1ccc(C(C)(C)COCc2cccc(Oc3ccccc3)c2)cc1	116%
COC(=O)N(C(=O)N1CO[C@@]2(C(=O)OC)Cc3cc(Cl)ccc3C2=N1)c1ccc(OC(F)(F)F)cc1	115%
CNC(=O)Oc1cccc2ccccc12	85.3%
CC1(Nc2ncc3nc(Nc4cc(Cl)cc(C(F)(F)F)c4)n(C4CCNC4)c3n2)CC1 (stereo not given)	6.62% (active)
C[C@@H]1C[C@@H]([C@H](O)CC2CC(=O)NC(=O)C2)C(=O)[C@@H](C)C1	3.56% (active)
CN(c1cc(NC(=O)c2ccc(F)cc2)ccn1)C1CCN(Cc2cccc(F)c2)CC1	9.07% (active)
CN(C)CCn1c(Nc2cc(Cl)cc(C(F)(F)F)c2)nc2cnc(NC3CCC3)cc21	104%
O=[N+]([O-])/N=C1\NCCN1Cc1ccc(Cl)nc1	98.3%
C/C=C(\C)C(=O)O[C@H]1C[C@@H](OC(C)=O)[C@@]2(C(=O)OC)CO[C@H]3[C@@H](O)[C@@](C)([C@]45O[C@@]4(C)[C@H]4C[C@@H]5O[C@@H]5OC=C[C@@]54O)[C@H]4[C@]1(CO[C@]4(O)C(=O)OC)[C@@H]32	106%
CCN(CC)c1nc(C)cc(OP(=S)(OC)OC)n1	99.4%
